High-throughput results from PubChem BioAssay.
HTT aggregate – reduces HttQ103-GFP aggregates in PC12 cells; PC12 HttQ103-GFP aggregates, Acumen cytometry, 40 h; Potency, µM (highest dose often 46.1 µM), usual class: inhibitors; hit rate 1.1% among 220,000; AID 1688; note: nearly all actives have a fitted effect of over 60% in size
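Ecdysone-promoter PC12 model expressing HTT exon 1 Q103 fused to GFP, induced by tebufenozide at 100 nM final. Compounds titrated; aggregates sized 1–25 µm scored on a 488 nm laser cytometer.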
HTT ATP protect – protects HTT-Q103 PC12 cells, measured by ATP. Potency, µM (highest dose often 56.4 µM), hits mostly activators. PC12 HTT-Q103 induced, cytoprotection, ATP luminescence, 40 h. hit rate 0.14% among 230,000. AID 1471; note: nearly all actives have a fitted effect of over 45% in size
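PC12 cells stably carrying ecdysone-inducible Htt exon 1 (Q103)–GFP were induced with 100 nM tebufenozide (final) alongside library compounds in a dose series. Cytoprotection was scored as retained ATP by ATPlite luminescence.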
IDH1 R132H inh – blocks human mutant IDH1 R132H enzyme. O75874. IDH1-R132H enzyme, NADPH consumption, diaphorase/resazurin fluorescence. Potency, µM (highest dose often 76.6 µM), actives largely listed as inhibitors. hit rate 0.093% among 390,000. AID 602179; note: nearly all actives have a fitted effect of over 65% in size
Target sequence (O75874 whole entry R132H, stated change not applied): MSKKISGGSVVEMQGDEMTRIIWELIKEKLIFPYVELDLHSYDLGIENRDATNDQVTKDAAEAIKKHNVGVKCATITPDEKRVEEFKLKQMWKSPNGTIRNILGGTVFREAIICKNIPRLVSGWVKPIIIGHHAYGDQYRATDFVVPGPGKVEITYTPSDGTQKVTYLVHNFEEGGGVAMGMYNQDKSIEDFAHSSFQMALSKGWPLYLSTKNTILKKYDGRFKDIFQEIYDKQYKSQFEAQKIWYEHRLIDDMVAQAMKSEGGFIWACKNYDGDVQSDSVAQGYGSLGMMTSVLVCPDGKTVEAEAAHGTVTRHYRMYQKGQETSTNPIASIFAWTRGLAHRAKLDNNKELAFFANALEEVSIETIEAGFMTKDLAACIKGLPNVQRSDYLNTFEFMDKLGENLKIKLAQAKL
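IDH1-R132H (0.5 ug/mL dispensed) in pH 7.5 Tris buffer was preincubated 30 min with compound, then given a substrate mix of 0.016 mM NADPH and 2 mM alpha-KG for 80 min at room temperature; remaining NADPH was read by diaphorase/resazurin fluorescence.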
A-T KAP1 phos – candidate therapy for ataxia-telangiectasia; F2112 A-T fibroblasts, KAP-1 phosphorylation AlphaLISA; neocarzinostatin DNA damage 30 min before lysis; Potency, µM (series often up to 57.5 µM), actives largely listed as activators; hit rate 0.19% among 320,000; AID 485349; note: nearly all actives have a fitted effect of over 45% in size
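ATM-like activity read as KAP-1 phosphorylation via AlphaLISA donor/acceptor antibody pairs after lysis and 6 hr at 25C. Cells were ATM-null patient fibroblasts (F2112, hTERT), dosed 60 min, then exposed to the DSB inducer NCS for 30 min.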
NPSR antagonist – neuropeptide S receptor (human) antagonism, cAMP. Q6W5P4. CHO-NPSR cells, cAMP TR-FRET, antagonist mode. Potency, µM (doses to about 38.3 µM), actives largely listed as inhibitors. hit rate 1% among 220,000; note: nearly all actives have a fitted effect of over 50% in size
IDH1 autofl – interferes with resorufin fluorescence in IDH1 counter-screen | shares compounds with IDH1 R132H inh | Resorufin detection reagent fluorescence interference, cell-free | inhibition of signal, % at 51.2 µM | 750 tested, under 10 active | AID 623980
IDH1 WT – selectivity of mutant IDH1 inhibitors: human wild-type IDH1 | shares compounds with IDH1 R132H inh | WT IDH1 enzyme, NADPH diaphorase/resazurin fluorescence | Potency, µM (doses to about 115 µM), actives largely listed as inhibitors | hit rate 9% among 750; note: nearly all actives have a fitted effect of over 55% in size
Target sequence (O75874 whole entry, looked up): as the sequence (O75874 whole entry R132H, stated change not applied) above, with H132R counted along it
mIDH1 confirm – confirmation of human mutant IDH1 inhibitors. hit rate 83% among 750. shares compounds with IDH1 R132H inh. IDH1 R132H enzyme, NADPH diaphorase/resazurin fluorescence. Potency, µM (top dose mostly 76.6 µM), most hits filed as inhibitors; note: nearly all actives have a fitted effect of over 50% in size
A number is an active result; . = inactive; ? = inconclusive; / = no result shown; [ ] = dose if it differs, or a comment. This is a sample that favours compounds with a hit; in the whole collection about 1.1% have one here. Calls come from the whole dose curve; as a rule, active = well fitted curve in the direction sought with a large enough effect; inconclusive = small, poorly fitted or top-dose-only effect, or another doubt; inactive = no such curve, though single readings can be large; an effect the other way counts as inactive or inconclusive.

SMILES	HTT aggregate	HTT ATP protect	IDH1 R132H inh	A-T KAP1 phos	NPSR antagonist	IDH1 autofl	IDH1 WT	mIDH1 confirm
COc1cc(C)cc2c(-c3c(O)cc(O)c4c3C[C@H](C)N[C@@H]4C)cc(-c3cc(-c4c(O)cc(O)c5c4C[C@H](C)N[C@@H]5C)c4cc(C)cc(OC)c4c3O)c(O)c12	/	.[10 µM]	/	/	/	/	/	/
CCOc1ccc(N(C)S(=O)(=O)c2c(C(=O)N3CCC(C)CC3)c(C)n(C)c2C)cc1	/	/	.	/	/	/	/	/
CC(C)N(CC(=O)Nc1ccc(Cl)cc1C(F)(F)F)C(=O)CCl	14µM	.	.	.	.	/	/	/
O=C(Nc1ccc(Cl)c(Cl)c1)OCc1cnc(Cl)s1	.	.	.	.	.	/	/	/
CC(=O)Oc1cc(O)c2c(c1)OC(c1ccc(OC(C)=O)c(OC(C)=O)c1)C(OC(C)=O)C2=O (configuration not stated)	/	/	52µM	.	/	.	.	?
CC(C)c1ccc(-n2c(-c3ccccc3)c[n+]3c2CCc2ccccc2-3)cc1	1.6µM	.[10 µM]	.	.	10µM	/	/	/
COc1ccc(Cn2c(C3CCCCC3)nc3c(c(=O)c4ccccc4n3C)c2=O)cc1	.[9.22 µM]	.[10 µM]	?	.	?	/	/	/
Cc1nc(N2CCN(Cc3ccccc3)CC2)nc2c1C(=O)CCC2	?	.[0.074 µM]	.	/	?	/	/	/
CCCCC(C(=O)NC1CCCC1)N(C(=O)c1snc(C(N)=O)c1N)c1ccc(C)cc1 (configuration not stated)	/	/	?	.	/	.	.	?
COc1ccc(NC(=O)c2sc(SC)nc2N)cc1	/	.[10 µM]	.	.	.	/	/	/
COc1cc(SSc2cc(OC)cc([N+](=O)[O-])c2N)c(N)c([N+](=O)[O-])c1	.[9.22 µM]	.[10 µM]	.	.	3.2µM	/	/	/
C[C@@H]1CN([C@H](C)CO)S(=O)(=O)c2ccc(C#Cc3ccccc3F)cc2O[C@H]1CN(C)C(=O)c1ccc2c(c1)OCO2	/	/	?	/	/	.	.	5.6µM
CCCc1nn(C)c(C(=O)Nc2ccc(Cl)cc2)c1Cl	.	.[10 µM]	.	.	.	/	/	/
COCCOc1nc2c(c(=O)n(C)c(=O)n2C)n1Cc1cccc(OC)c1	8.9µM	.	.	.	.	/	/	/
Cc1cc(NC(=O)CCC(=O)N(c2ccccc2)C(C(=O)NC2CCCC2)c2ccccc2C)no1 (configuration not stated)	/	/	37µM	.	/	.	.	13µM
O=C(NC1CCCCC1)C(c1ccncc1)N(C(=O)c1ccco1)c1ccc(F)cc1 (configuration not stated)	/	/	?	.	/	.	.	40µM
Cn1c2ccccc2c(=O)c2c(=O)n(C3CCCCC3)c(-c3cccs3)nc21	.	.	37µM	.	.	.	.	16µM
CCN1CCN(c2cc(C)c3cc(NC(=O)/C=C/c4ccc(OCCC(C)C)cc4)ccc3n2)CC1	/	/	.	/	/	/	/	/
CO[C@@H](CCO)C[C@H]1O[C@H](C(=O)OC(C)C)CC[C@@H]1C	/	.	/	/	/	/	/	/
CC(C)c1ccc(N2C(=O)/C(=C/N(C)C)SC2=S)cc1	.[9.22 µM]	.[10 µM]	13µM	.	.	/	/	/
COC(=O)C1=C(C(=O)OC)[C@@H]2N(C)c3ccc(OC)cc3[C@@]23C[C@@H](C(=O)OC)N(S(=O)(=O)c2cccs2)C3=N1	/	.[10 µM]	/	/	/	/	/	/
CCOc1cc(C=C2C(=O)c3ccccc3C2=O)ccc1OCC(=O)Nc1ccc(C)cc1	.	.[10 µM]	?	.	.	.	.	16µM
O=C(Nc1ccc(F)cc1)Nc1cc(OCC(F)(F)F)cc(OCC(F)(F)F)c1	3.5µM	.[10 µM]	.	.	13µM	/	/	/
CCOc1ccc(Nc2c(S(=O)(=O)c3ccc(Cl)cc3)cnc3ccc(OCC)cc23)cc1	/	/	.	/	/	/	/	/
Cc1cccc(N(C(=O)c2snc(C(N)=O)c2N)C(C(=O)NC2CCCC2)c2ccco2)c1 (configuration not stated)	/	/	?	.	/	.	.	35.5µM
SMILES	HTT aggregate	HTT ATP protect	IDH1 R132H inh	A-T KAP1 phos	NPSR antagonist	IDH1 autofl	IDH1 WT	mIDH1 confirm
CCc1ccccc1NC(=O)Nc1ccc2c(c1)N(CC)C(=O)c1ccccc1S2	/	/	.	/	/	/	/	/
COc1cc2cnc(-c3ccsc3)c(-c3ccc(F)cc3)c2cc1OC	/	/	?	.	/	.	.	25µM
CCOC(=O)C1=C(c2ccccc2)O/C(=C(\C(=O)OC)C(F)(F)F)S1	.	.	.	.	.	/	/	/
Cc1nc([N+](=O)[O-])c(Br)n1CC(=O)c1ccc2ccccc2c1	.	.	?	.	?	.	?	28µM
Nc1ccn([C@@H]2O[C@@H](CO)[C@@H](O)[C@H]2O)c(=O)n1	/	.[1.9 µM]	/	/	/	/	/	/
COc1ccccc1N(C(=O)c1snc(C(N)=O)c1N)C(C(=O)NC1CCCCC1)c1cccc(OC)c1OC (configuration not stated)	/	/	?	.	/	.	.	?
Cc1ccc(N(C(=O)CCC(=O)Nc2cc(C)on2)C(C(=O)NC2CCCC2)c2ccccc2)cc1 (configuration not stated)	.[9.22 µM]	.[10 µM]	?	.	.	.	.	22µM
COc1ccc(C)cc1N(C(=O)c1snc(C(N)=O)c1N)C(C(=O)NC1CCCCC1)c1ccc(C)o1 (configuration not stated)	/	/	?	.	/	.	.	14.1µM
COc1ccc(/C=C/C(=O)NC(=S)Nc2ccc(S(=O)(=O)Nc3cc(OC)ncn3)cc2)cc1	.	.	?	.	.	.	39.8µM	5.01µM
CC(C)(C)C(=O)N1CCN(c2ccc([N+](=O)[O-])cc2-n2cccc2)CC1	.[9.22 µM]	.[10 µM]	.	.	.	/	/	/
O=C(NC1CCCC1)C(c1ccncc1)N(C(=O)c1ccco1)c1ccc(F)c(Cl)c1 (configuration not stated)	/	/	?	.	/	.	.	40µM
COc1cc2cnc(-c3ccsc3)cc2cc1OC	/	/	.	.	/	/	/	/
COc1ccc(-n2ncc(N(C)n3cccc3)c(Cl)c2=O)cc1	.	.	.	.	.	/	/	/
CCOc1ccc(-c2cc3nc(C4CCN(C(=O)OC(C)(C)C)CC4)c(C(=O)O)cn3n2)cc1	.[9.22 µM]	.	16µM	/	?	.	79µM	14µM
Oc1ccc(-c2csc(Nc3ncccn3)n2)c(O)c1	.	.	.	.	.	/	/	/
O=C(CCl)N1CCN(S(=O)(=O)c2ccc3ccccc3c2)CC1	/	/	52µM	.	/	.	.	20µM
